Laboratory results taken from paper PMC7862700, “An all-to-all approach to the identification of sequence-specific readers for epigenetic DNA modifications on cytosine”.

Assays:
Assay in all cases: DAPPL (digital affinity profiling via proximity ligation, sequencing); 10 mM Tris-HCl pH 7.5, 50 mM NaCl, 1 mM DTT, 4% glycerol, room temperature, 30 min; GST-TFs on glutathione beads, 16-mer random dsDNA library, 0.1% formaldehyde crosslink after washing; high values mean tight binding
Conditions in all cases: protein: recombinant; tags: N-terminal GST; dsDNA, one strand shown
FEV = target: T1, FEV (Homo sapiens, UniProt Q99581 1-238)
T1 sequence: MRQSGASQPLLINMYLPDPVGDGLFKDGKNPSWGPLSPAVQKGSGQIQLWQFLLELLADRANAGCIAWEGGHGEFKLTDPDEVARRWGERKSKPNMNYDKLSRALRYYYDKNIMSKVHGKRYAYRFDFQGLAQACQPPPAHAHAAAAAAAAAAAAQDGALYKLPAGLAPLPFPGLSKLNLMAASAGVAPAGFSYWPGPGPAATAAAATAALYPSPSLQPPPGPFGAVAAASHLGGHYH
How it was run: (§1)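 Pools of DNA-barcoded human transcription factors, expressed in yeast as GST fusions on glutathione beads and combined with a tag-only sample, were incubated with 200 nmole of a 16-mer random double-stranded DNA library. Incubation took 30 min at room temperature in Tris/NaCl/DTT/glycerol buffer and was followed by washing, 0.1% formaldehyde crosslinking, proximity ligation (BsaI/T4 ligase, 1 h, 37 °C), PCR amplification and sequencing on an Illumina NextSeq500. Binding signal is the ratio of a hexamer's read frequency for a factor to its frequency for the tag-only sample.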

ETV5 = ETV5 (Homo sapiens, UniProt P41161 1-510)
Chain of ETV5 (P41161 whole entry): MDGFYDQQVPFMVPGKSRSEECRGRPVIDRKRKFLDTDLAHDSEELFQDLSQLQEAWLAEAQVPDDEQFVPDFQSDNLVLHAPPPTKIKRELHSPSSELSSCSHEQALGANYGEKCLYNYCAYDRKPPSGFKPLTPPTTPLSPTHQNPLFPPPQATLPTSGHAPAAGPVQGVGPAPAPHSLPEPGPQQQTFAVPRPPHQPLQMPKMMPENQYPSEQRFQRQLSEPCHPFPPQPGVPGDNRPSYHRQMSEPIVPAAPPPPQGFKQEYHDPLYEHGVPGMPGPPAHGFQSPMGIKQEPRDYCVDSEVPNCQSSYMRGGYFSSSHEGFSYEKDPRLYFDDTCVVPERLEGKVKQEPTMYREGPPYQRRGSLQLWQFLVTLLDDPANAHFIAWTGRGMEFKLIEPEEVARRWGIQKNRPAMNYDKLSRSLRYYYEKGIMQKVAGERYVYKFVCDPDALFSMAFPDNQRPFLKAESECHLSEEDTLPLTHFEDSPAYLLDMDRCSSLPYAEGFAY
How it was run: as §1

SPIC = target: T2, SPIC (Homo sapiens, UniProt Q8N5J4 1-248)
T2 sequence: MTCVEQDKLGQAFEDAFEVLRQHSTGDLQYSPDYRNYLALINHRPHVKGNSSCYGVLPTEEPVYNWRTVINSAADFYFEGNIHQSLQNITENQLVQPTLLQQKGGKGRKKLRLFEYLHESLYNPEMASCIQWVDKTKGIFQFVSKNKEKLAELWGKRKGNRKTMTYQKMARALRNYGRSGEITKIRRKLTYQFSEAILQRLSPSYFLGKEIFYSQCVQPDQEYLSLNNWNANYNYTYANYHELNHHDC
How it was run: as §1

ELF4 = ELF4 (Homo sapiens, UniProt Q99607 1-663)
Chain of ELF4 (Q99607 whole entry): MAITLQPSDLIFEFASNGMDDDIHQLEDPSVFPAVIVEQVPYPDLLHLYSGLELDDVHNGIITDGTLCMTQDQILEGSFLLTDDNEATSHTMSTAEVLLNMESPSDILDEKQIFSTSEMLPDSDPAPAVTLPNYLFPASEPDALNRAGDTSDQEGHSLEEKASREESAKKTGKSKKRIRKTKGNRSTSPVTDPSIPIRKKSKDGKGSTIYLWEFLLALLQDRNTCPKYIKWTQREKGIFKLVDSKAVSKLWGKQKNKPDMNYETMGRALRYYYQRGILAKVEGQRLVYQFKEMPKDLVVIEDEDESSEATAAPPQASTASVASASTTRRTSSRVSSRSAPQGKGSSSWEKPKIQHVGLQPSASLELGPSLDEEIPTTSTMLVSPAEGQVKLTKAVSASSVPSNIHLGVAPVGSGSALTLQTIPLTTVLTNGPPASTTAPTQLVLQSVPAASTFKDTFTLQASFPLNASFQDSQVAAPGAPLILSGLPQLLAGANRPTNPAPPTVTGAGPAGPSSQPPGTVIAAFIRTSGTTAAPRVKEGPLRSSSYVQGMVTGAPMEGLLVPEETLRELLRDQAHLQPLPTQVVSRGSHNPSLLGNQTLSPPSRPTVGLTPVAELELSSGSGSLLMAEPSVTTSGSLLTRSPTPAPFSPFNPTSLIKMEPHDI
How it was run: as §1

ELK4 = target: T3, ELK4 (Homo sapiens, UniProt P28324-2 1-405)
T3 sequence: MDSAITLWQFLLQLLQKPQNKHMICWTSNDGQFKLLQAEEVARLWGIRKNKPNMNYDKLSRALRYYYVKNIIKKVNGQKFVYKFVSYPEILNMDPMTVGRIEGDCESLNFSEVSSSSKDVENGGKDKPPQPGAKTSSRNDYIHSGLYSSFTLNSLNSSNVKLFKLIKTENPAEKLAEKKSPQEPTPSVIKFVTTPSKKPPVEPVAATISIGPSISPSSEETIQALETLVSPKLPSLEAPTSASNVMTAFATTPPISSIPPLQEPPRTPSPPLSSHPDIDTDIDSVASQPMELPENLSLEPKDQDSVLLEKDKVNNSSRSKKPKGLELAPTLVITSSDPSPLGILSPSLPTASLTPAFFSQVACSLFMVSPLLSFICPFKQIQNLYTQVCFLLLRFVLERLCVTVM
How it was run: as §1

ETV2 = target: T4, ETV2 (Homo sapiens, UniProt O00321 1-342)
T4 sequence: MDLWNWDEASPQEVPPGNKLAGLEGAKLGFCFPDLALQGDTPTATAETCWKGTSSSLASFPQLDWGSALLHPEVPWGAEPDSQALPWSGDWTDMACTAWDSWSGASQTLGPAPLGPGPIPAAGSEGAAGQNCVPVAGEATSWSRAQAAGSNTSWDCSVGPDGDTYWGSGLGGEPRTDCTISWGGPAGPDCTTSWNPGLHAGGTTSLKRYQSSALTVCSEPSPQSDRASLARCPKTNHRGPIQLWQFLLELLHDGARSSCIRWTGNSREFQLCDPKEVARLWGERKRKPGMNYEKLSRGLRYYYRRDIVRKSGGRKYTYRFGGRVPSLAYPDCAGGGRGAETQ
How it was run: as §1

ELF3 = target: T5, ELF3 (Homo sapiens, UniProt P78545 1-371)
T5 sequence: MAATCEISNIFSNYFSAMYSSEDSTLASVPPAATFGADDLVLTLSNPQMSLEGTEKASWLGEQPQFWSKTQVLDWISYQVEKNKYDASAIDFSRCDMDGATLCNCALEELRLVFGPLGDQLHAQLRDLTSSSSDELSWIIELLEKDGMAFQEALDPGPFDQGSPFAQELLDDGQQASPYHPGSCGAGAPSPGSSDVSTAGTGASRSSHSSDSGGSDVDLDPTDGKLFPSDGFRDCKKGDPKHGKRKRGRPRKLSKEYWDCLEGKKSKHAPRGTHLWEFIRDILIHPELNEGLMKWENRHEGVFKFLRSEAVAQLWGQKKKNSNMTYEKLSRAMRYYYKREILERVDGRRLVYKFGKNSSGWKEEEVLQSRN
How it was run: as §1

ETV1 = ETV1 (Homo sapiens, UniProt P50549 1-477)
Chain of ETV1 (P50549 whole entry): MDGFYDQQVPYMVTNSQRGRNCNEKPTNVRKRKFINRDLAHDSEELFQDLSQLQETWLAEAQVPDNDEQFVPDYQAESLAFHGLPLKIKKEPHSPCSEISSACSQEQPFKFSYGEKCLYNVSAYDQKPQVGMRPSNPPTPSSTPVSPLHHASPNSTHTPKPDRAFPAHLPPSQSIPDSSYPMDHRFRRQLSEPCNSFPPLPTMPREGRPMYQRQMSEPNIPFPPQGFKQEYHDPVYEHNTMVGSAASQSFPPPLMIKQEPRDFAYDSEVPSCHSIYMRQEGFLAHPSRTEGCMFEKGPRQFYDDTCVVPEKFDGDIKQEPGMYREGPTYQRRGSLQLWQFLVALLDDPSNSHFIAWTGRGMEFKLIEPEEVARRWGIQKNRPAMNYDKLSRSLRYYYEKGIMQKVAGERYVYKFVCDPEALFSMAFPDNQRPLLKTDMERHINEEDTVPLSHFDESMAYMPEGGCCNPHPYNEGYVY
How it was run: as §1

Row | Sequence | binding signal (FEV) | binding signal (ETV5) | binding signal (SPIC) | binding signal (ELF4) | binding signal (ELK4) | binding signal (ETV2) | binding signal (ELF3) | binding signal (ETV1)
1 | GCACAA | 1.1 fold enrichment (6-mer frequency, TF over GST control) | 1.07 fold enrichment (6-mer frequency, TF over GST control) | 1.09 fold enrichment (6-mer frequency, TF over GST control) | 1.11 fold enrichment (6-mer frequency, TF over GST control) | 1.08 fold enrichment (6-mer frequency, TF over GST control) | 1.03 fold enrichment (6-mer frequency, TF over GST control) | 1.13 fold enrichment (6-mer frequency, TF over GST control) | 1.04 fold enrichment (6-mer frequency, TF over GST control)
2 | CACAAC | 1.31 fold enrichment (6-mer frequency, TF over GST control) | 1.24 fold enrichment (6-mer frequency, TF over GST control) | 1.25 fold enrichment (6-mer frequency, TF over GST control) | 1.23 fold enrichment (6-mer frequency, TF over GST control) | 1.25 fold enrichment (6-mer frequency, TF over GST control) | 1.19 fold enrichment (6-mer frequency, TF over GST control) | 1.3 fold enrichment (6-mer frequency, TF over GST control) | 1.2 fold enrichment (6-mer frequency, TF over GST control)
3 | TGTCCA | 1.11 fold enrichment (6-mer frequency, TF over GST control) | 1.15 fold enrichment (6-mer frequency, TF over GST control) | 1.17 fold enrichment (6-mer frequency, TF over GST control) | 1.16 fold enrichment (6-mer frequency, TF over GST control) | 1.11 fold enrichment (6-mer frequency, TF over GST control) | 1.3 fold enrichment (6-mer frequency, TF over GST control) | 1.06 fold enrichment (6-mer frequency, TF over GST control) | 1.04 fold enrichment (6-mer frequency, TF over GST control)
4 | CATGTA | 1.03 fold enrichment (6-mer frequency, TF over GST control) | 1.08 fold enrichment (6-mer frequency, TF over GST control) | 1.08 fold enrichment (6-mer frequency, TF over GST control) | 1.14 fold enrichment (6-mer frequency, TF over GST control) | 1.16 fold enrichment (6-mer frequency, TF over GST control) | 1.11 fold enrichment (6-mer frequency, TF over GST control) | 1.03 fold enrichment (6-mer frequency, TF over GST control) | 1.06 fold enrichment (6-mer frequency, TF over GST control)
5 | CGACGT | 1.09 fold enrichment (6-mer frequency, TF over GST control) | 1.12 fold enrichment (6-mer frequency, TF over GST control) | 1.05 fold enrichment (6-mer frequency, TF over GST control) | 1.21 fold enrichment (6-mer frequency, TF over GST control) | 1.15 fold enrichment (6-mer frequency, TF over GST control) | 1.49 fold enrichment (6-mer frequency, TF over GST control) | 1.09 fold enrichment (6-mer frequency, TF over GST control) | 1.05 fold enrichment (6-mer frequency, TF over GST control)
6 | GTCCTT | 1.29 fold enrichment (6-mer frequency, TF over GST control) | 1.19 fold enrichment (6-mer frequency, TF over GST control) | 1.23 fold enrichment (6-mer frequency, TF over GST control) | 1.21 fold enrichment (6-mer frequency, TF over GST control) | 1.15 fold enrichment (6-mer frequency, TF over GST control) | 1.31 fold enrichment (6-mer frequency, TF over GST control) | 1.16 fold enrichment (6-mer frequency, TF over GST control) | 1.13 fold enrichment (6-mer frequency, TF over GST control)
7 | GTCCAT | 1.03 fold enrichment (6-mer frequency, TF over GST control) | 1.17 fold enrichment (6-mer frequency, TF over GST control) | 1.17 fold enrichment (6-mer frequency, TF over GST control) | 1.1 fold enrichment (6-mer frequency, TF over GST control) | 1.18 fold enrichment (6-mer frequency, TF over GST control) | 1.04 fold enrichment (6-mer frequency, TF over GST control) | 1.11 fold enrichment (6-mer frequency, TF over GST control) | 1.18 fold enrichment (6-mer frequency, TF over GST control)
8 | CAACCC | 1.21 fold enrichment (6-mer frequency, TF over GST control) | 1.23 fold enrichment (6-mer frequency, TF over GST control) | 1.23 fold enrichment (6-mer frequency, TF over GST control) | 1.34 fold enrichment (6-mer frequency, TF over GST control) | 1.22 fold enrichment (6-mer frequency, TF over GST control) | 1.17 fold enrichment (6-mer frequency, TF over GST control) | 1.34 fold enrichment (6-mer frequency, TF over GST control) | 1.18 fold enrichment (6-mer frequency, TF over GST control)
9 | CCGCCG | 1.55 fold enrichment (6-mer frequency, TF over GST control) | 1.25 fold enrichment (6-mer frequency, TF over GST control) | 1.22 fold enrichment (6-mer frequency, TF over GST control) | 1.29 fold enrichment (6-mer frequency, TF over GST control) | 1.27 fold enrichment (6-mer frequency, TF over GST control) | 1.11 fold enrichment (6-mer frequency, TF over GST control) | 1.23 fold enrichment (6-mer frequency, TF over GST control) | 1.25 fold enrichment (6-mer frequency, TF over GST control)
10 | AACCGG | 2.35 fold enrichment (6-mer frequency, TF over GST control) | 1.53 fold enrichment (6-mer frequency, TF over GST control) | 1.4 fold enrichment (6-mer frequency, TF over GST control) | 1.31 fold enrichment (6-mer frequency, TF over GST control) | 1.26 fold enrichment (6-mer frequency, TF over GST control) | 1.45 fold enrichment (6-mer frequency, TF over GST control) | 1.36 fold enrichment (6-mer frequency, TF over GST control) | 1.69 fold enrichment (6-mer frequency, TF over GST control)
11 | GTACCT | 1.14 fold enrichment (6-mer frequency, TF over GST control) | 1.26 fold enrichment (6-mer frequency, TF over GST control) | 1.44 fold enrichment (6-mer frequency, TF over GST control) | 1.23 fold enrichment (6-mer frequency, TF over GST control) | 1.25 fold enrichment (6-mer frequency, TF over GST control) | 1.32 fold enrichment (6-mer frequency, TF over GST control) | 1.57 fold enrichment (6-mer frequency, TF over GST control) | 1.27 fold enrichment (6-mer frequency, TF over GST control)
12 | TGCCCT | 1.18 fold enrichment (6-mer frequency, TF over GST control) | 1.11 fold enrichment (6-mer frequency, TF over GST control) | 1.2 fold enrichment (6-mer frequency, TF over GST control) | 1.12 fold enrichment (6-mer frequency, TF over GST control) | 1.25 fold enrichment (6-mer frequency, TF over GST control) | 1.13 fold enrichment (6-mer frequency, TF over GST control) | 1.27 fold enrichment (6-mer frequency, TF over GST control) | 1.08 fold enrichment (6-mer frequency, TF over GST control)
13 | ACATGT | 1.03 fold enrichment (6-mer frequency, TF over GST control) | 1.16 fold enrichment (6-mer frequency, TF over GST control) | 1.13 fold enrichment (6-mer frequency, TF over GST control) | 1.15 fold enrichment (6-mer frequency, TF over GST control) | 1.27 fold enrichment (6-mer frequency, TF over GST control) | 1.21 fold enrichment (6-mer frequency, TF over GST control) | 1.02 fold enrichment (6-mer frequency, TF over GST control) | 1.09 fold enrichment (6-mer frequency, TF over GST control)
14 | AGGAAG | 1.24 fold enrichment (6-mer frequency, TF over GST control) | 1.44 fold enrichment (6-mer frequency, TF over GST control) | 1.51 fold enrichment (6-mer frequency, TF over GST control) | 1.21 fold enrichment (6-mer frequency, TF over GST control) | 1.11 fold enrichment (6-mer frequency, TF over GST control) | 1.4 fold enrichment (6-mer frequency, TF over GST control) | 1.52 fold enrichment (6-mer frequency, TF over GST control) | 1.5 fold enrichment (6-mer frequency, TF over GST control)
15 | TCGCCG | 1.26 fold enrichment (6-mer frequency, TF over GST control) | 1.03 fold enrichment (6-mer frequency, TF over GST control) | 1.09 fold enrichment (6-mer frequency, TF over GST control) | 1.21 fold enrichment (6-mer frequency, TF over GST control) | 1.3 fold enrichment (6-mer frequency, TF over GST control) | 1.2 fold enrichment (6-mer frequency, TF over GST control) | 1.21 fold enrichment (6-mer frequency, TF over GST control) | 1.37 fold enrichment (6-mer frequency, TF over GST control)
